About 83,000 compounds went through this panel and 20% of them were active in at least one assay; those are over-represented in the sample as a whole.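 Results are percent growth after 48 hours of single-concentration exposure. 100 means growth as in untreated cells, lower positive values show inhibition; negative values down to -100 show cell death.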 Unmarked numbers belong to inactive results. Calls of active or inactive are those of the source. Rule for the calls: active = growth percent below 10; inactive = the rest.
Assays:
Test in all cases: NCI-60 one-dose screen, 48 h (100 = growth as untreated, 0 = no growth, -100 = all killed)
Conditions in all cases: 10 µM
K-562 leukemia = test system: K-562 leukemia
MALME-3M melanoma = test system: MALME-3M melanoma
MDA-MB-231 breast = test system: MDA-MB-231 breast
RXF 393 renal = test system: RXF 393 renal
SF-268 CNS = test system: SF-268 CNS
SF-295 CNS = test system: SF-295 CNS
SF-539 CNS = test system: SF-539 CNS
M14 melanoma = test system: M14 melanoma
HCT-15 colon = test system: HCT-15 colon
UACC-257 melanoma = test system: UACC-257 melanoma

| Compound | growth (K-562 leukemia) | growth (MALME-3M melanoma) | growth (MDA-MB-231 breast) | growth (RXF 393 renal) | growth (SF-268 CNS) | growth (SF-295 CNS) | growth (SF-539 CNS) | growth (M14 melanoma) | growth (HCT-15 colon) | growth (UACC-257 melanoma) |
| --- | --- | --- | --- | --- | --- | --- | --- | --- | --- | --- |
| CC(C)=CCc1cc(O)cc2c1OC(C=C(C)C)C1=C2C(=O)C2=C(C1=O)S(=O)(=O)CCN2 (stereo not drawn) | 5.77% (active) | -64.7% (active) | 17.5% | 73.3% | 2.3% (active) | 85.5% | -19.2% (active) | 27.6% | 58% | – |
| CC(C)=CCc1cc(O)cc2c1OC(C=C(C)C)C1=C2C(=O)C2=C(NCCS2(=O)=O)C1=O (stereo not drawn) | 2.31% (active) | -92.9% (active) | -8.67% (active) | -2.85% (active) | -1.83% (active) | 45.9% | -50.5% (active) | -87.2% (active) | 28.4% | – |
| CC12O[C@H](C[C@@H](O)[C@H]1O)n1c3ccccc3c3c4c(c5c6ccccc6n2c5c31)C(=O)N(CCCN)C4=O | 15.5% | 33.4% | 41.1% | 26.4% | 36.5% | 51% | 39.1% | 37.1% | 96.4% | – |
| COc1ccc(Nc2ccnc(NCCNc3ccnc4cc(Cl)ccc34)n2)cc1 | 3.54% (active) | -1.18% (active) | 37.3% | 55.7% | 54.5% | 46.1% | -14.4% (active) | -16.6% (active) | 36.8% | – |
| Oc1[nH]c2cc(Cl)ccc2c1/C=c1/ccc2c(c1)N=C(c1cc(F)cc(F)c1)N=2 | 10.3% | 51.4% | 66.7% | 1.45% (active) | – | 13.5% | 3.76% (active) | -9.94% (active) | 37.3% | 55.6% |
| COc1ccc(Nc2cc(C)nc(NCCCNc3ccnc4cc(Cl)ccc34)n2)cc1 | -42.2% (active) | -86.2% (active) | -67.7% (active) | -90.4% (active) | -54.5% (active) | -78.8% (active) | -100% (active) | -81.1% (active) | -55.8% (active) | – |
| COc1ccc2c(c1)/C(=C\c1c[nH]c3ccc(OC)cc13)C(=O)N2 | 11.6% | 91.8% | 42.3% | 60.5% | – | 74% | 74.2% | 29.8% | 31.6% | 68.1% |
| COc1ccc(-c2nc3ncccn3c2-c2nnc(-c3ccsc3C)o2)cc1 | 92.2% | 80.8% | 80.6% | 82.8% | – | 80.3% | 86.4% | 107% | 88.9% | 78.4% |
| Cc1cc(Cl)nc(N(CCCNc2ccnc3cc(Cl)ccc23)Cc2cccs2)n1 | -11.7% (active) | -30% (active) | 17.2% | 0.398% (active) | 38.6% | 13.1% | 3.33% (active) | -7.28% (active) | 8.59% (active) | – |
| Cc1ccc(C(=O)Nc2cccc(F)c2)cc1NC(=O)C1(c2ncnc3[nH]ccc23)CC1 | 6.39% (active) | 35% | 54.8% | 91.5% | 95.2% | 89.3% | 73% | 60% | 88.8% | – |
| COc1ccc(-c2nc3sccn3c2-c2nc3c([nH]2)C(=O)c2ccccc2C3=O)cc1 | 84.8% | 151% | 96.1% | 98.2% | – | 87.2% | 98% | 130% | 87.8% | 89.2% |
| COc1cc(-c2nc(-c3nnc(-c4ccccc4Cl)o3)c3ccccn23)cc(OC)c1OC | 65.8% | 119% | 90.7% | 90.8% | – | 77.9% | 88.3% | 112% | 73.3% | 91.4% |
| Clc1ccc(Nc2ccnc(NCCNc3ccnc4cc(Cl)ccc34)n2)cc1 | -54.6% (active) | -83.6% (active) | -20.4% (active) | 0.0582% (active) | -10.7% (active) | -58.9% (active) | -94.5% (active) | -86.8% (active) | 3.75% (active) | – |
| O=C1/C(=C\c2cn(C(=O)c3ccc(Cl)cc3)c3ccccc23)c2ccccc2N1C(=O)c1ccc(Cl)cc1 | 83.9% | 126% | 81.2% | 83.3% | 77.6% | 102% | 67.3% | 79.2% | 65.8% | – |
| CC12O[C@H](C[C@@H](OC(=O)c3ccccc3)[C@H]1O)n1c3ccccc3c3c4c(c5c6ccccc6n2c5c31)C(=O)NC4=O | 71% | 46.4% | 53.3% | 15.6% | 61.4% | 45.8% | 86.6% | 44.4% | 77.7% | – |
| COc1cc(Nc2ccnc(NCCCNc3ccnc4cc(Cl)ccc34)n2)cc(OC)c1 | -51.1% (active) | -87.7% (active) | -54.6% (active) | -83.3% (active) | -19.9% (active) | -75.9% (active) | -98.5% (active) | -85.6% (active) | 0.0216% (active) | – |
| Cc1cc(N(CCCNc2ccnc3cc(Cl)ccc23)Cc2ccc3c(c2)OCO3)nc(N2CCCCC2)n1 | -45.5% (active) | -81.6% (active) | -47.2% (active) | -74.5% (active) | 3.28% (active) | -67.6% (active) | -87.7% (active) | -86% (active) | -78.3% (active) | – |
| CCCCN(CCCC)CCCCCCCCC(O)c1cc2ccccc2c2ccccc12 (stereo not drawn) | 22.6% | 76.8% | 56.2% | – | 65.9% | 77.5% | 74.6% | 45.7% | 34.6% | 91.4% |
| COc1cc(-c2nc(-c3nnc(-c4ccc(F)c(Cl)c4)o3)c3ccccn23)cc(OC)c1OC | 52.6% | 13.4% | 57.3% | 40.4% | – | 37.3% | 37% | 70% | 55.4% | 40.3% |
| Nc1ccc2c(c1)C1(CCC2)NC(=O)NC1=O (stereo not drawn) | 95.8% | 101% | 101% | 96.1% | 100% | 108% | 93% | 100% | 92.7% | – |
| CN(C)CCNC(=O)c1cccn2c(=O)c3cc4ccccc4cc3nc12 | 4.58% (active) | -45.2% (active) | 22% | -89.5% (active) | -14.9% (active) | -19.7% (active) | 1.59% (active) | -63.7% (active) | 12.7% | – |
| COc1ccc(-c2nnc(-c3c(-c4ccccc4)nc4ncccn34)o2)cc1OC | 88.8% | 121% | 91.3% | 98.3% | – | 101% | 94.5% | 119% | – | 96.7% |
| COc1ccc(-c2nc3ncccn3c2-c2nnc(-c3ccc(F)cc3)o2)cc1 | 87.7% | 122% | 88.9% | 111% | – | 97.1% | 94.5% | 110% | 93.8% | 105% |
| CCN(CC)CCC(CNc1c(C)cnc2cc(Cl)ccc12)c1ccc(Cl)c(Cl)c1 (stereo not drawn) | 1.52% (active) | -52% (active) | 25.5% | – | 71.8% | 65.4% | 20.9% | -64.5% (active) | – | -49.6% (active) |
| NC(=O)CC1(c2ccccc2)CCCCC1 | 92.3% | 93.8% | 105% | 114% | 98.5% | 103% | 104% | 96% | 101% | – |
| CN1CCC(CNc2cc(C3(C(=O)Nc4cc(C(=O)Nc5ccc(Cl)c(C(F)(F)F)c5)ccc4F)CC3)ncn2)CC1 | -60.3% (active) | -67.7% (active) | -32.2% (active) | -46.8% (active) | 18.2% | -54.4% (active) | -57.2% (active) | -52% (active) | -20.3% (active) | – |
| COc1ccc(-c2nc3ccccn3c2-c2nnc(-c3cc(OC)c(OC)c(OC)c3)o2)cc1 | 102% | 51.5% | 46.9% | 74.3% | – | 64.9% | 52.8% | 75.7% | 71.6% | 84.2% |
| Fc1ccc(-c2nnc(-c3c(-c4ccc(F)cc4)nc4ccccn34)o2)cc1 | 87.2% | 120% | 78.9% | 85.9% | – | 88.7% | -10.1% (active) | 116% | 98.5% | 85.1% |
| Clc1ccc(Nc2ccnc(NCCCNc3ccnc4cc(Cl)ccc34)n2)cc1 | -56.9% (active) | -81% (active) | -86% (active) | -89.3% (active) | -75.8% (active) | -81.1% (active) | -96.8% (active) | -80% (active) | -60.6% (active) | – |
| COc1cc(Nc2ccnc(NCCNc3ccnc4cc(Cl)ccc34)n2)cc(OC)c1 | 2.17% (active) | -68.3% (active) | 27.1% | 46.2% | 50.5% | 39.9% | -65.9% (active) | -79.9% (active) | 28.8% | – |
